Source: PubChem BioAssay (NCI)
About 83,000 compounds went through this panel and 20% of them were active in at least one assay; those are over-represented in the sample as a whole.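 Method: cells in 96-well plates; compound added at one concentration; 48 h incubation; percent growth measured; values under 10 scored active.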 Unmarked numbers belong to inactive results. Activity calls are given as the source filed them.

Assays:
Assay in all cases: NCI-60 one-dose screen, 48 h (100 = growth as untreated, 0 = no growth, -100 = all killed)
Details in all cases: 10 µM unless noted
[1] = system: DU-145 prostate
[2] = system: K-562 leukemia
[3] = system: MDA-MB-231 breast
[4] = system: RXF 393 renal
[5] = system: SF-268 CNS
[6] = system: SF-295 CNS
[7] = system: SF-539 CNS
[8] = system: M14 melanoma
[9] = system: MALME-3M melanoma

| SMILES | growth [1] | growth [2] | growth [3] | growth [4] | growth [5] | growth [6] | growth [7] | growth [8] | growth [9] |
| --- | --- | --- | --- | --- | --- | --- | --- | --- | --- |
| COc1ccc(-n2c(=O)c3ccccc3n(Cc3ccc(C(=O)NO)cc3)c2=O)cc1 | 20.2% | 1.76% (active) | 47.4% | -41.6% (active) | 32.5% | 4.34% (active) | -10.6% (active) | -7.23% (active) | – |
| Nc1cc2c(cc1Br)-c1c(C(=O)O)cccc1C2O (stereo unspecified) | 110% | – | 98.3% | – | 115% | 118% | 98.6% | 98.9% | 98.2% |
| O=C(NO)c1ccc(Cn2c(=O)n(CCc3ccccc3)c(=O)c3ccccc32)cc1 | 30.5% | 35.4% | 39% | 15.8% | 46.4% | 22.1% | 12.1% | 22.2% | – |
| CCc1ccc(/C=C/c2ccc(O)c3ncccc23)[n+](C)c1 | 42.8% | – | 90.9% | – | 47.7% | 58.5% | 62.7% | 47.6% | 63.5% |
| CCc1nc2cc(/C=C/C(=O)NO)c(F)cc2c(=O)n1CCc1ccccc1 | 4.01% (active) | 6.83% (active) | 15.5% | -21.3% (active) | 8.51% (active) | 13.5% | 1.7% (active) | 3.41% (active) | – |
| N#Cc1c(-c2ccc(C(F)(F)F)cc2)cc(NCC2CCS(=O)(=O)CC2)n2c1nc1ccccc12 | 106% | 90% | 56.2% | 72.6% | 82.4% | 88.2% | 82% | 99.2% | – |
| Nc1nc(N)c2cc(CNc3ccc(C(=O)NC(CC(=O)O)C(=O)O)cc3)ccc2n1 (stereo unspecified) | 26.7% | – | 95.8% | – | 29.7% | 28.5% | 15.6% | 16.7% | 81.3% |
| CC(C)(C)CC(C)(C)Nc1c(-c2c(O)c3ccccc3oc2=O)nc2c(Cl)cc(C(F)(F)F)cn12 | 114% | 94% | 100% | 110% | 107% | 95.9% | 99.1% | 92.2% | – |
| O=CC(OC(=O)c1ccccc1)C(OC(=O)c1ccccc1)C(COC(c1ccccc1)(c1ccccc1)c1ccccc1)OC(=O)c1ccccc1 (stereo unspecified) | 86% | – | 48.4% | – | 38.5% | 93.5% | 76.5% | 53.4% | 67.9% |
| O=C(NCCO)Nc1ccc(-c2nc(N3CCOCC3)c3cccn3n2)cc1 | 11.4% | 34.4% | 4.2% (active) | -33.9% (active) | 11.1% | -23.3% (active) | 0.904% (active) | 6.09% (active) | – |
| COC(=O)[C@@H](C)CNS(=O)(=O)N(c1cc(C(F)(F)F)cc(C(F)(F)F)c1)C1CCN(Cc2ccc(F)cc2)CC1 | 92.9% | – | 71% | – | 84.4% | 81.1% | 73.5% | 58.5% | 43.8% |
| N#Cc1c(-c2ccc(C(F)(F)F)cc2)c(F)c(NCCC2CCC(O)C2)n2c1nc1ccccc12 (stereo unspecified) | 47.2% | 25.9% | 22.1% | 41.4% | 70.7% | 55.4% | 71.1% | 18.4% | – |
| COc1cnc2c(c1)C(=O)c1c-2n(CCCN2CCOCC2)c(=O)c2cc(Cl)ccc12 | 17.8% | 27.5% | 64.1% | 1.67% (active) | 29.1% | 8.59% (active) | 6.36% (active) | 11.9% | – |
| NC(=O)N1N=C(c2ccc(Cl)cc2)CC1c1cn(-c2ccccc2)nc1-c1ccc(Cl)cc1 (stereo unspecified) | 77.7% | 78.8% | 43.4% | -11.2% (active) | 55.4% | 40.3% | 37.8% | 79.8% | – |
| CC(=Nc1ccccc1)C1=C(O)C(Cc2ccccc2)NC1=O (stereo unspecified) | -31.5% (active) | – | -1.28% (active) | – | 14.1% | -19.1% (active) | -33.8% (active) | -16.6% (active) | 58.6% |
| CCc1ccc(C2=C(O)C(=O)C(c3ccc(CC)cc3)=C(O)C2=O)cc1 | 13.8% | – | -0.828% (active) | – | 0.61% (active) | -27.2% (active) | -71.8% (active) | 4.98% (active) | -15.1% (active) |
| O=C(NO)c1ccc(Cn2c(=O)n(-c3ccccc3F)c(=O)c3ccccc32)cc1 | 6.2% (active) | 1.13% (active) | 21.3% | -44.8% (active) | 1.99% (active) | -44.3% (active) | -12.8% (active) | -22.6% (active) | – |
| CC(=O)OCCC/C(=C\c1ccc2ccccc2c1)[N+](=O)[O-] | -93.6% (active) | – | -58.8% (active) | – | -74.2% (active) | 18% | -99% (active) | -70.9% (active) | -53.5% (active) |
| CCCC(=O)OCC1OC(n2cnc3c(=S)nc(N)[nH]c32)C(OC(=O)CCC)C1OC(=O)CCC (stereo unspecified) | 27.3% | – | 38.9% | – | 38.8% | 19.8% | 26.7% | 13.9% | 29.9% |
| Fc1ccc(NCc2cn(-c3ccccc3)nc2-c2ccc(OCc3ccccc3)cc2)cc1Cl | 107% | 89.8% | 72.7% | 112% | 92.2% | 87% | 93.3% | 88.1% | – |
| O=C(Nc1ccc(C2=NCCCN2)cc1)c1ccc(C(=O)Nc2ccc(C3=NCCCN3)cc2)nc1 | 122% | – | 104% | – | 106% | 110% | 104% | 102% | 117% |
| Cc1ccc(-c2nc3ccc(Cl)cn3c2NC2CCCCC2)o1 | 104% | 74.5% | 84.7% | 83.1% | 80% | 91.3% | 95.4% | 101% | – |
